Experimental data taken from PubChem BioAssay (Tox21).
Inconclusive results are not listed. Active and inactive are the calls of the source. Unless noted, calls come from the whole dose curve; as a rule, active = well fitted curve in the direction sought with a large enough effect in the repeat runs; inconclusive = weak or mixed curves; inactive = no such curve, though single readings can be large; an effect the other way counts as inactive or inconclusive.

Key:
[1] = qHTS RealTime-Glo MT Cell Viability Assay in HepG2 cells - 32 hour (AID 1224877); conditions: RealTime-Glo luminescence; series mostly up to 76.8 µM; note: nearly all actives have a fitted effect of over 55% in size
Method in brief: (§1)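 HepG2 suspension premixed with RealTime-Glo reagents is plated at 600 cells per well and left 5 h at 37 C/5% CO2. Compounds in DMSO then go in, and bioluminescence reflecting viable cell number is recorded over 40 h.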

[2] = A CellTox Green Cytotoxicity Assay to monitor cytotoxicity in HepG2 cells - 24 hour (AID 1224878); conditions: CellTox Green fluorescence; series mostly up to 76.8 µM; note: nearly all actives have a fitted effect of over 45% in size
Method in brief: (§2)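 Cytotoxicity was tracked as dead-cell DNA fluorescence in HepG2 cells treated with test compounds at 37 C; each time-point value comes from one kinetic series spanning 0, 8, 16, 24, 32 and 40 h.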

[3] = A CellTox Green Cytotoxicity Assay to monitor cytotoxicity in HepG2 cells - 40 hour (AID 1224879); conditions: CellTox Green fluorescence; series mostly up to 76.8 µM; note: nearly all actives have a fitted effect of over 40% in size
Method in brief: as §2

[4] = qHTS RealTime-Glo MT Cell Viability Assay in HEK293 cells - 0 hour (AID 1224880); conditions: RealTime-Glo luminescence; series mostly up to 76.8 µM; note: top concentration of the series differs between compounds; nearly all actives have a fitted effect of over 45% in size
Method in brief: (§3)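 Kinetic, non-lysing viability readout. Seed HEK293 (600/well) with reagent, incubate 5 h at 37 C/5% CO2, pin 23 nL compound in DMSO, incubate at 37 C, read luminescence at 0, 8, 16, 24, 32, 40 h.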

[5] = A CellTox Green Cytotoxicity Assay to monitor cytotoxicity in HepG2 cells - 0 hour (AID 1224882); conditions: CellTox Green fluorescence; series mostly up to 76.8 µM; note: nearly all actives have a fitted effect of over 35% in size
Method in brief: as §2

[6] = A CellTox Green Cytotoxicity Assay to monitor cytotoxicity in HepG2 cells - 32 hour (AID 1224883); conditions: CellTox Green fluorescence; series mostly up to 76.8 µM; note: nearly all actives have a fitted effect of over 50% in size
Method in brief: as §2

[7] = qHTS RealTime-Glo MT Cell Viability Assay in HepG2 cells - 16 hour (AID 1224885); conditions: RealTime-Glo luminescence; series mostly up to 76.8 µM; note: nearly all actives have a fitted effect of over 50% in size
Method in brief: as §1

[8] = qHTS RealTime-Glo MT Cell Viability Assay in HEK293 cells - 24 hour (AID 1224886); conditions: RealTime-Glo luminescence; series mostly up to 76.8 µM; note: nearly all actives have a fitted effect of over 50% in size; note: potency is the fitted concentration of half-maximal effect; for activity change, negative = cytotoxicity: top concentration of the series differs between compounds
Method in brief: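 Reads taken at 0, 8, 16, 24, 32 and 40 h from the same wells. HEK293 cells (600/well) carried RealTime-Glo reagents from seeding, with compound added after a 5 h settle at 37 C.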

[9] = qHTS RealTime-Glo MT Cell Viability Assay in HEK293 cells - 8 hour (AID 1224887); conditions: RealTime-Glo luminescence; series mostly up to 76.8 µM; note: top concentration of the series differs between compounds; nearly all actives have a fitted effect of over 50% in size
Method in brief: as §3

[10] = A CellTox Green Cytotoxicity Assay to monitor cytotoxicity in HEK293 cells - 16 hour (AID 1224888); conditions: CellTox Green fluorescence; series mostly up to 76.8 µM; note: nearly all actives have a fitted effect of over 35% in size
Method in brief: (§4)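 Real-time, in one plate: 600 HEK293 cells/well with dead-cell DNA dye, pinned compound after 5 h, 37 C incubation over 40 h; viable cells give no appreciable fluorescence.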

[11] = qHTS RealTime-Glo MT Cell Viability Assay in HepG2 cells - 0 hour (AID 1224889); conditions: RealTime-Glo luminescence; series mostly up to 76.8 µM; note: nearly all actives have a fitted effect of over 50% in size
Method in brief: as §1

[12] = A CellTox Green Cytotoxicity Assay to monitor cytotoxicity in HepG2 cells - 8 hour (AID 1224890); conditions: CellTox Green fluorescence; series mostly up to 76.8 µM; note: nearly all actives have a fitted effect of over 45% in size
Method in brief: as §2

[13] = qHTS assay to identify small molecule HDAC inhibitors (AID 1259364); conditions: HCT-116 HDAC-Glo I/II luminescence, 2 h; series mostly up to 92.4 µM;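 note: wild-type HCT-116 cells with endogenous class I/II HDAC activity; top concentration of the series differs between compounds; nearly all actives have a fitted effect of over 45% in size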
Method in brief: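 HCT-116 wt cells, 1,500/well, overnight attach. Compounds (DMSO) 2 h, 37 °C. HDAC-Glo I/II, 30 min RT. Luminescence.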

[14] = qHTS assay to identify small molecule HDAC inhibitors - cell viability counter screen (AID 1259365); conditions: HCT-116 viability, CellTiter-Glo ATP luminescence, 2 h; series mostly up to 92.4 µM; note: nearly all actives have a fitted effect of over 50% in size
Method in brief: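 To flag cytotoxic hits, 1,500 wild-type HCT-116 cells per well, plated the day before, receive test compounds for 2hr at 37 C before CellTiter-Glo reagent and a luminescence read.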

[15] = qHTS assay to identify small molecule antagonists of the estrogen receptor alpha (ER-alpha) signaling pathway using the BG1 cell line in the presence of 0.1 nM 17-beta-estradiol - cell viability counter screen (AID 1259241); conditions: VM7Luc4E2 (BG1) viability, CellTiter-Fluor protease, 22 h, 0.1 nM estradiol agonist added; series mostly up to 92.4 µM; note: nearly all actives have a fitted effect of over 40% in size
Method in brief: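 CellTiter-Fluor read (30 min, 37C) on ER-alpha/ERE-luc VM7Luc4E2 cells; 22 hr compound treatment; agonist 0.1 nM E2 final; same-well multiplex.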

[16] = qHTS assay to identify small molecule antagonists of the androgen receptor (AR) signaling pathway using the MDA cell line in the presence of 0.5 nM R1881 - cell viability counter screen (AID 1259242); conditions: MDA-kb2 viability, CellTiter-Fluor protease fluorescence, 16 h; series mostly up to 92.4 µM; note: nearly all actives have a fitted effect of over 45% in size
Method in brief: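 Cells seeded at 3,000/well and allowed 5 hr at 37C, 0% CO2 before compound transfer and R1881 (0.5 nM final) addition; 16 hr later, live-cell protease fluorescence indicated cytotoxicity.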

[17] = A CellTox Green Cytotoxicity Assay to monitor cytotoxicity in HEK293 cells - 8 hour (AID 1224884); conditions: CellTox Green fluorescence; series mostly up to 76.8 µM; note: nearly all actives have a fitted effect of over 35% in size
Method in brief: as §4

[18] = qHTS assay to identify small molecule phospholipidosis (PLD) inducers (AID 1259344; active = well fitted curve in the direction sought with a large enough effect; an effect the other way counts as inactive or inconclusive); conditions: HepG2 phospholipidosis, LipidTOX Red imaging, 24 h; series mostly up to 38.3 µM
Method in brief: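 Accumulated phospholipid, stained red by LipidTOX during 24 h compound treatment of HepG2 cells at 37 C, is quantified from images as pit number and intensity, normalised per cell using Hoechst-stained nuclei.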

[19] = target: Estrogen receptor (Homo sapiens) (UniProt P03372); assay: qHTS assay to identify small molecule antagonists of the estrogen receptor alpha (ER-alpha) signaling pathway using the BG1 cell line in the presence of 0.1 nM 17-beta-estradiol (AID 1259244); conditions: VM7Luc4E2 (BG1) ERE-luciferase, antagonist mode, 0.1 nM E2, 22 h; series mostly up to 92.4 µM; note: nearly all actives have a fitted effect of over 50% in size
Method in brief: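 Luciferase signal from VM7Luc4E2 ERE-reporter cells, co-dosed with test compound and 0.1 nM final 17beta-estradiol for 22 h, read with ONE-Glo.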

[20] = A CellTox Green Cytotoxicity Assay to monitor cytotoxicity in HEK293 cells - 32 hour (AID 1224881); conditions: CellTox Green fluorescence; series mostly up to 76.8 µM; note: nearly all actives have a fitted effect of over 40% in size
Method in brief: as §4
% is set by controls: 0 for no effect and ±100 for the full control effect.

Estrogen receptor (Homo sapiens), sequence (P03372 whole entry, looked up): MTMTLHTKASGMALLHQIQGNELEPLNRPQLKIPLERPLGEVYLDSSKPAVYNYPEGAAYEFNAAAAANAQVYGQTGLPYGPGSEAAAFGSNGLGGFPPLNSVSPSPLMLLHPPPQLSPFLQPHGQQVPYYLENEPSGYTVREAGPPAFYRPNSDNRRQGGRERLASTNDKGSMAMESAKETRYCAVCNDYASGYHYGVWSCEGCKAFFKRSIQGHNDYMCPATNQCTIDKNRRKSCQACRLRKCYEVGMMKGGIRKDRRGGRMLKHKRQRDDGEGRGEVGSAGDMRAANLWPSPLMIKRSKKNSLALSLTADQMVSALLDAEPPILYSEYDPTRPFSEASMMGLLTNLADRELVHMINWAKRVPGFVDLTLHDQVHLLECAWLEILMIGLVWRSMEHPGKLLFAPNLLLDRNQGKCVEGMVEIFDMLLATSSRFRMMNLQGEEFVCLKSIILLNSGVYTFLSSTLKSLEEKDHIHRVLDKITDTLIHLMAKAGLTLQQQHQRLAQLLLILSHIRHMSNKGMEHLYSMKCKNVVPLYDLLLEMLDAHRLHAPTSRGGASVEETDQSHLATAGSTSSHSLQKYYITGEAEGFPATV

c1ccccc1
inactive: outcome [1] | Potency [2] | Potency [3] | outcome [4] | Potency [5] | Potency [6] | outcome [7] | Potency [8] | Potency [9] | Potency [10] | Potency [11] | Potency [12] | Potency [13] | outcome [14]

O=CO
inactive: activity change, negative = cytotoxic [1] 7.5% [at 6.97 µM] | cytotoxicity [2] -17.2% [at 6.97 µM] | cytotoxicity increase [3] -21.3% [at 6.97 µM] | activity change, negative = cytotoxicity [4] 3.48% [at 6.97 µM] | cytotoxicity [5] -9.11% [at 6.97 µM] | cytotoxicity increase [6] -19.2% [at 6.97 µM] | activity change, negative = cytotoxic [7] -5.47% [at 6.97 µM] | activity change, negative = cytotoxicity [8] 1.22% [at 6.97 µM] | activity change, negative = cytotoxicity [9] 8.18% [at 6.97 µM] | cytotoxicity increase [12] -4.28% [at 6.97 µM] | activity change, negative = cytotoxicity [15] -0.2% [at 8.39 µM] | viability change, negative = cytotoxic [16] 2.31% [at 8.39 µM] | activity change, negative = inhibition [13] -0.333% [at 8.39 µM] | activity change, negative = cytotoxicity [14] -1.28% [at 8.39 µM]

O=c1[nH]c(=O)c2ccccc2o1
inactive: outcome [1] | Potency [2] | Potency [3] | outcome [4] | Potency [5] | Potency [6] | Potency [17] | outcome [7] | Potency [9] | Potency [10] | Potency [11] | Potency [12] | Potency [15] | Potency [16] | outcome [18] | Potency [13] | outcome [14]

CC(=O)/C=C/c1ccco1
inactive: outcome [1] | Potency [2] | Potency [3] | outcome [4] | Potency [5] | Potency [6] | Potency [17] | outcome [7] | Potency [8] | Potency [9] | Potency [10] | Potency [11] | Potency [12] | Potency [15] | Potency [16] | Potency [19] | Potency [13] | outcome [14]

C=COCCOCCOC=C
inactive: outcome [1] | Potency [2] | Potency [3] | outcome [4] | Potency [20] | Potency [6] | outcome [7] | Potency [8] | Potency [9] | Potency [10] | Potency [11] | Potency [12] | Potency [15] | Potency [16] | Potency [13] | outcome [14]

Cn1c(=O)c2c(ncn2CC2OCCO2)n(C)c1=O
inactive: outcome [1] | Potency [2] | Potency [3] | outcome [4] | Potency [20] | Potency [6] | outcome [7] | Potency [8] | Potency [9] | Potency [10] | Potency [12] | Potency [15] | Potency [16] | outcome [18] | Potency [13] | outcome [14]

CCCCOC(=O)C(C)OC(=O)CCC (stereo not drawn)
inactive: outcome [1] | Potency [2] | Potency [3] | outcome [4] | Potency [5] | Potency [17] | outcome [7] | Potency [8] | Potency [9] | Potency [10] | Potency [11] | Potency [12] | Potency [15] | Potency [16] | Potency [19] | Potency [13] | outcome [14]

C[C@H](CCC(=O)NCC(=O)O)[C@H]1CC[C@H]2[C@@H]3[C@H](O)C[C@@H]4C[C@H](O)CC[C@]4(C)[C@H]3C[C@H](O)[C@]12C
inactive: outcome [1] | Potency [2] | Potency [3] | Potency [20] | Potency [5] | Potency [6] | Potency [17] | outcome [7] | Potency [9] | Potency [10] | Potency [12] | Potency [15] | Potency [16] | Potency [13] | outcome [14]
active: Potency [8] 13.4 µM
